Screens deposited in PubChem by National Center for Advancing Translational Sciences (NCATS).
HP1b binding inh: HTS for Inhibitors of HP1-beta Chromodomain Interactions with Methylated Histone Tails. Chromobox protein homolog 1 (Homo sapiens), P83916. AlphaScreen HP1-beta / biotin-H3K9me3 peptide binding. 0.56% of 390,000 active. Potency, µM (doses to about 114 µM), for inactives: at the highest dose activity change, negative = inhibition, most hits filed as inhibitors; note: potency is the fitted concentration of half-maximal effect; nearly all actives have a fitted effect of over 70% in size
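Compound inhibition of the preformed complex between 50 nM HP1-beta and 50 nM biotinylated H3K9me3 peptide was read by AlphaScreen. Buffer was PBS pH 7.4 with 0.01% Tween-20. Incubations ran 30 min at room temperature, with 10 ug/mL donor/acceptor beads.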
GCN5L2 inh: qHTS Assay for Inhibitors of GCN5L2; Potency, µM (titrated, usually from 58.9 µM), for inactives: top-dose activity change, negative = inhibition, hits mostly inhibitors; Histone acetyltransferase KAT2A (Homo sapiens), Q92830; GCN5L2 HAT assay, ThioGlo1 CoA-SH fluorescence; 0.21% of 390,000 active; note: potency is the fitted concentration of half-maximal effect; % is set by controls: 0 for no effect and ±100 for the full control effect
Target sequence (Q92830 whole entry, looked up): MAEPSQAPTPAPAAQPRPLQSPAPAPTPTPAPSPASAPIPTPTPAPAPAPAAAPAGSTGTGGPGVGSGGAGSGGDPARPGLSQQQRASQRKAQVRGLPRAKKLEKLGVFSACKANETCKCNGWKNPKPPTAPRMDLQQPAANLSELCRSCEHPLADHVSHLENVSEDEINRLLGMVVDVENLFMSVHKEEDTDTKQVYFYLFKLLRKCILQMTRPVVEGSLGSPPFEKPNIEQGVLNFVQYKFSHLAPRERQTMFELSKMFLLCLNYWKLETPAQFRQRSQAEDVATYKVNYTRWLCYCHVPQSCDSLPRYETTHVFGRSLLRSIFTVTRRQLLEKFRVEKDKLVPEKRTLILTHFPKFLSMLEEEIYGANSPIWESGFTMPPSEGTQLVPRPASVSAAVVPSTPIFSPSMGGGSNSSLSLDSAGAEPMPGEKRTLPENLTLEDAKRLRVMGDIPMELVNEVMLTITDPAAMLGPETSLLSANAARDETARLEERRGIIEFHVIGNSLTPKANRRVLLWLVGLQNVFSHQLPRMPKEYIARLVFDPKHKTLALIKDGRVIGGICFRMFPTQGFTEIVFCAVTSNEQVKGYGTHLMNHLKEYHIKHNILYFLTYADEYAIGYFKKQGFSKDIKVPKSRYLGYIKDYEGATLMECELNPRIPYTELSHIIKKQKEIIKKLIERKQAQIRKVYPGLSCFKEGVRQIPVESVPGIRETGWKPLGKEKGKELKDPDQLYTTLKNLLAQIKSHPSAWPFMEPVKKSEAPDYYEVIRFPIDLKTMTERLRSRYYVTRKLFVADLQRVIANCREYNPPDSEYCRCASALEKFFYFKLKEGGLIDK
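Enzyme at 20nM final was mixed with library compounds for 15 min at room temperature. Peptide H3(1-25) at 75uM, acetyl-CoA at 70uM and ThioGlo1 at 50uM were then added. Plates were read immediately and after 20 min (Ex340nm/Em540nm).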
JMJD2A Tudor inh: qHTS Assay for Inhibitors of JMJD2A-Tudor Domain; Lysine-specific demethylase 4A (Homo sapiens), O75164; AlphaScreen JMJD2A-Tudor / H3K4me3 peptide binding; Potency, µM (highest dose often 114 µM), without a hit: top-dose activity change, negative = inhibition, hits mostly inhibitors; 4.4% of 390,000 active; AID 504339, 2011; note: potency is the fitted concentration of half-maximal effect; % is set by controls: 0 for no effect and ±100 for the full control effect; nearly all actives have a fitted effect of over 50% in size
PI5P4Ka inh: qHTS for Inhibitors of phosphatidylinositol 5-phosphate 4-kinase (PI5P4K); AID 652105, 2013; 1.2% of 330,000 active; Phosphatidylinositol 5-phosphate 4-kinase type-2 alpha (Homo sapiens), P48426; PI5P4Kalpha enzyme, ADP-Glo luminescence, 60 min; hits give low values; max response, %; active = max response of -50% or lower; inconclusive = between -30% and -50%; inactive = -30% or higher; note: value at the top dose of about 77 µM; % is set by controls: 0 for no effect and ±100 for the full control effect
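Quantitative HTS of the MLSMR library against PI5P4Kalpha with substrate. ATP added last at 5 microM final; room temperature, 60 minutes. Remaining ATP depleted, ADP converted and read as luminescence.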
BAZ2B inh: qHTS Assay for Inhibitors of BAZ2B. 4.4% of 360,000 active. Potency, µM (doses to about 114 µM), without a hit: top-dose activity change, negative = inhibition, actives largely listed as inhibitors. Bromodomain adjacent to zinc finger domain protein 2B (Homo sapiens), Q9UIF8. AlphaScreen BAZ2B-H3K14Ac peptide displacement; note: potency is the fitted concentration of half-maximal effect; % is set by controls: 0 for no effect and ±100 for the full control effect; nearly all actives have a fitted effect of over 60% in size
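AlphaScreen luminescence quantifies BAZ2B engagement of H3K14Ac peptide; the protein and biotinylated peptide are both at 50 nM final, buffer PBS pH 7.4 with 0.01% Tween-20, all steps at room temperature.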
PLK1 PBD inh: qHTS for Inhibitors of PLK1-PDB (polo-like kinase 1 - polo-box domain): Primary Screen; Plk1 PBD binding of FITC phosphopeptide, fluorescence polarization; Serine/threonine-protein kinase PLK1 (Homo sapiens), P53350; Potency, µM, for inactives: max response, negative = inhibition, actives largely listed as inhibitors; 2.8% of 360,000 active; note: potency is the fitted concentration of half-maximal effect; series mostly up to about 57 µM; % is set by controls: 0 for no effect and ±100 for the full control effect; nearly all actives have a fitted effect of over 65% in size
Active calls of the source: *; ? = inconclusive; nt = not tested or not shown; ! = not active in a repeat; [ ] = remark or other dose. Shown are actives, neighbours in structure and some others; about 7% of the full set was active somewhere. Unless noted, calls come from the whole dose curve; as a rule, active = well fitted curve in the direction sought with a large enough effect; inconclusive = small, poorly fitted or top-dose-only effect, or another doubt; inactive = no such curve, though single readings can be large; an effect the other way counts as inactive or inconclusive.

SMILES | HP1b binding inh | GCN5L2 inh | JMJD2A Tudor inh | PI5P4Ka inh | BAZ2B inh | PLK1 PBD inh
COc1ccc(/C=N/Nc2ccc([N+](=O)[O-])cc2)cc1Cn1cc([N+](=O)[O-])cn1 | 42% | 0% | -21%[11.4 µM] | 3 | -31% | -8%
Oc1ccc(N=Nc2ccc3c(c2)OCCO3)c2cccnc12 | ? | -2% | 20µM* | ? | ? | 27µM*
COc1ccc2[nH]c(N=Nc3ccccc3C)c(O)c2c1 | -12% | 1% | 45µM* | -1 | ? | -13%
Clc1ccc2c(N/N=C/c3ccc(Br)cc3)ccnc2c1 | 8% | -4% | -19% | -73* | 15% | -2%
COc1ccccc1-c1noc(-c2ccc(NCC3CCCO3)c([N+](=O)[O-])c2)n1 (centres undefined) | 38% | -3% | 3% | nt | -1% | nt
CN(c1ccccc1)c1ccc(/C=C(/CCC(=O)O)c2nc3ccccc3s2)cc1[N+](=O)[O-] | ? | nt | 22µM* | ? | nt | ?
COc1ccc(NC(=O)c2c(NCc3ccc(C)o3)sc3c2CCCCC3)c(OC)c1 | -17% | -28% | 50µM* | nt | 18% | nt
O=C(Nc1ccccc1Cc1ccccc1)C1CC(=O)N(c2ccc3c(c2)OCCO3)C1 (centres undefined) | -16% | -7% | ? | nt | 50µM* | -1%
CCOc1ccc(NC(=O)C2CCN(C(=O)N3CC(C)Oc4ccc(Cl)cc43)CC2)cc1 (centres undefined) | -10% | -2% | ? | nt | 79µM* | nt
O=C(Nc1nc2ccccc2n1CCN1CCCC1)C1CCCCC1 | 15% | -18% | -26% | 2 | 50µM* | -8%
CSc1ccc(C(c2c(C)[nH][nH]c2=O)c2c(C)[nH][nH]c2=O)cc1 | 14% | -6% | -36% | -4 | -5% | ?
Nc1ccc2c(c1)Cc1cc([N+](=O)[O-])ccc1-2 | 9% | -1% | -10% | -1 | -23% | -10%
CC1Cc2cc(/C(O)=C3/C(=O)C(=O)N(CC4CCCO4)C3c3ccco3)ccc2O1 (centres undefined) | ? | -8% | -14%[11.4 µM] | -19 | ? | 30µM*
COc1cccc(CN2CCN(Cc3[nH]c4ccccc4c3C)CC2CCO)c1 (centres undefined) | 2% | 9% | ? | 11 | 35µM* | -1%
CCOC(=O)C(C(=O)Nc1ccccn1)C1CCCCC1 (centres undefined) | 21% | -2% | 89µM* | -3 | 1% | -9%
O=C(O)CC(NCc1ccco1)C(=O)OCCc1ccccc1 (centres undefined) | -19% | -8% | 6.3µM* | 4 | -5% | -11%
CC(C)OCCCn1c(=O)c2ccccc2n2c(-c3ccccc3)nnc12 | 5% | -7% | 50µM* | nt | 50µM* | nt
Cc1cccc(OCCOCCN2CCNCC2)c1C | 9% | -1% | -19%[57.1 µM] | 9 | -27% | ?
CCc1nc2ccccc2c(=O)n1/N=C/c1ccc(OC)cc1 | 8% | nt | 0% | -4 | nt | 6%
Cc1ccc2c(c1)C(c1ccccc1)C(=O)O2 (centres undefined) | -10% | -22% | ? | -9 | -16% | -18%
CCCCOc1c(Br)cc(CNCCCN2CCOCC2)cc1OC | 30% | -9% | -15% | 32 | -3% | 5%
COc1cccc(-c2cc(NC=O)c3ncc(-c4cc(OC)c(OC)c(OC)c4)n3c2)c1 | nt | nt | nt | ? | nt | -17%
Nc1c(-c2ccc(C(F)(F)F)cc2)nc2ncccn12 | nt | nt | nt | 1 | nt | 6%
CC(=O)c1c[nH]c(C(=O)Nc2ccc(N3CCCCCC3)cc2)c1 | ? | 0% | 35µM* | -28 | 35µM* | -2%
CCN(Cc1ccccc1)Cc1c(O)ccc2c(=O)c(-c3ccc(Cl)cc3)c(C(F)(F)F)oc12 | 28% | -3% | 2% | nt | 8% | nt
SMILES | HP1b binding inh | GCN5L2 inh | JMJD2A Tudor inh | PI5P4Ka inh | BAZ2B inh | PLK1 PBD inh
CC(Oc1ccccc1F)C(=O)NNC(=O)CC(C)c1ccccc1 (centres undefined) | 43% | 2% | -5% | 1 | 11% | -9%
O=C1C(Cl)=C(NS(=O)(=O)c2ccc([N+](=O)[O-])cc2)C(=O)c2ccccc21 | ? | -11% | ? | 102 | 45µM* | ?
Cc1ccccc1N(CC(=O)Nc1ccccc1C(=O)O)S(C)(=O)=O | 17% | -5% | -21% | nt | -4% | -10%
Cc1cnc(NC(=O)CCNC(=O)c2ccc([N+](=O)[O-])cc2)s1 | ? | -11% | ? | -2 | -21% | 27µM*
COc1ccc(CNc2ncc(-c3ccccc3)n2C)c2ccccc12 | ? | -19% | 18µM* | 3 | 50µM* | 9%
COc1cc(Br)c(CCNC(=O)c2ccco2)cc1OC | 69% | -15% | -3% | 2 | -9% | -14%
Cc1nn(C)c(C)c1/C=C1/SC(=S)NC1=O | 33% | -6% | -12% | -78* | -9% | -7%
Cn1nc(-c2ccccc2)c(CO)c1Oc1ccc(F)cc1 | -5% | 0% | 20µM* | ? | -13% | 11µM*
CCc1noc(C)c1C(=O)Nc1nc(-c2ccc(OC)c(OC)c2)cs1 | -17% | -2% | -33% | 5 | 0% | -9%
CC(C)Sc1ccc(C(=O)Nc2ccc(F)cc2F)cn1 | 0% | 2% | -14%[11.4 µM] | -18 | 3% | 19µM*
Nc1ccc2c(O)cc(S(=O)(=O)O)cc2c1 | ? | nt | 45µM* | -58* | nt | -27%
CCCCN(C(=O)c1ccc2c(c1)S(=O)(=O)N=C1CCCCCN12)c1c(N)n(CC(C)C)c(=O)[nH]c1=O | 25% | nt | -6% | 3 | nt | -2%
COC(=O)C1CCN(CC(=O)Nc2ccc3c(c2)OCCO3)CC1 | 11%[57 µM] | -3% | -3% | 0 | nt | -5%
Cc1ccc(NC(=S)N(CCN2CCOCC2)Cc2ccccc2F)cc1 | 33% | -14% | 3% | -6 | -16% | -11%
CC(C)C(=O)N1CCC1(C)C(=O)NS(=O)(=O)c1cccs1 (centres undefined) | nt | nt | nt | -1 | nt | -8%
O=C(NCc1cccs1)c1ccc(CSc2nc3cccnc3n2Cc2ccccc2F)cc1 | ? | -8% | 5.6µM* | nt | 8.9µM* | nt
COc1ccc(-n2c(-c3ccco3)n[nH]c2=S)cc1 | ? | -5% | 4.5µM* | nt | -3% | -8%
